Here are results for eight compounds from PubChem BioAssay (NCI).

What all share (assay): NCI-60 one-dose screen, 48 h (100 = growth as untreated, 0 = no growth, -100 = all killed)
Common to all, as to conditions: 10 µM unless noted

For test [1], the system named is MOLT-4 leukemia.
Test [2] relates to SR leukemia.
In test [3] the test system is RPMI-8226 leukemia.
In test [4] the test system is OVCAR-8 ovarian.
The subject of test [5] is OVCAR-5 ovarian.
Test [6] concerns OVCAR-4 ovarian.
For test [7], the system named is SK-OV-3 ovarian.
For test [8], the system named is IGROV1 ovarian.
The subject of test [9] is OVCAR-3 ovarian.
In test [10] the test system is HS 578T breast.
The subject of test [11] is NCI/ADR-RES ovarian.
Test [12] concerns T-47D breast.
In test [13] the test system is BT-549 breast.
Test [14] concerns MDA-MB-435 melanoma.
The subject of test [15] is SW-620 colon.
The test system of test [16] is MCF7 breast.
Test [17] relates to HCT-116 colon.
In test [18] the test system is HCC-2998 colon.
For test [19], the system named is KM12 colon.

Structures are written as SMILES. This is part of a sample that, as a whole, favours compounds with a hit. Of some 83,000 tested, about 20% had one in any assay.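 Treatment: one concentration, 48 hours, 96-well format. Scoring: percent growth, with anything below 10 considered active.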 A number with no mark means an inactive call. Calls of active or inactive are those of the source.

For the compound `CC(C)OC(=O)[C@H](C)NP(=O)(Oc1ccccc1)C1CCCN(O)C1=O` (some centres not stated), the growth in test [1] was 93.7%; in test [2], 89.6%; in [3] it was 101%; in [4] it was 106%; in test [5], 91.7%; in test [6], 107%. The growth in test [7] is 122%; in [8] it was 90.6%; in test [9] it was 99.4%; in test [10], 92%; in test [11] it was 98.4%; in [12], 94.5%. The growth is 95% in test [13]; 96.1% in [14]; 93.1% in [15]; 94.5% in test [16]; 89.6% in test [17]; 97.2% in test [18]. The growth in test [19] is 94.5%.

For `COC(=O)[C@H](Cc1ccccc1)NC(=O)c1csc([C@@H](C[C@H](C(C)C)N(C)C(=O)[C@@H](NC(=O)[C@H]2CCCN2C)C2CC2)OC(C)=O)n1`, the growth in [1] was 5.46% (active); in [2], 6.34% (active); in [3], 10.9%; in test [4], 27.3%; in test [5] it was 36.1%; in test [6], 59.5%. In addition, the growth in test [7] was 52.8%; in [8] it was 39.1%; in test [9], -3.48% (active); in [10], 14.6%; in test [11], 53.3%; in test [12] it was 54.5%. The growth in [13] is 20.6%; in [14] it was -31.2% (active); in [15] it was 24.5%; in test [16], 20.4%; in test [17], -2.44% (active); in [18], 27.8%. Also, the growth in test [19] was 12.6%.

On to `CC(=O)O[C@H]1C(=O)[C@@]2(C)[C@H]([C@H](OC(=O)c3ccccc3)[C@]3(O)C[C@H](OC(=O)[C@H](OC(=O)OC[C@H]4COC(C)(C)O4)[C@@H](NC(=O)c4ccccc4)c4ccccc4)C(C)=C1C3(C)C)[C@]1(OC(C)=O)CO[C@@H]1C[C@@H]2O`, for which the growth in test [1] was 11.7%; in test [2] it was 17.9%; in test [3], 6.27% (active); in [4], 15.9%; in [5], 6.17% (active); in test [6], 55.6%. In addition, the growth in [7] is 22.2%; in test [8], 18.8%; in [9] it was 6.13% (active); in test [10] it was 3.36% (active); in [11] it was 70.1%; in test [12], 31.3%. Also, the growth is 9.68% (active) in test [13]; -73.7% (active) in [14]; 27.8% in test [15]; 9.62% (active) in test [16]; 4.97% (active) in test [17]; 1.92% (active) in test [18]. The growth in test [19] was 11.9%.

With `COC(=O)[C@@H](C)C[C@H](Cc1ccccc1)NC(=O)c1nc([C@@H](C[C@H](C(C)C)N(C)C(=O)[C@@H](NC(=O)[C@H]2CCCCN2C)C(C)C)OC(C)=O)sc1C(C)C`, the growth was 5.59% (active) in [1]; 3.18% (active) in [2]; 20.5% in test [3]; 2.95% (active) in [4]; 27.1% in [5]; 41.6% in test [6]. In addition, the growth in test [7] was 26.8%; in [8], 19.8%; in [9], -22.9% (active); in [10], 4.24% (active); in [11] it was 8.7% (active); in test [12], 53.1%. Further, the growth in [13] is -35.6% (active); in test [14], -46.8% (active); in [15] it was 24.9%; in test [16] it was 18.3%; in [17] it was -5.54% (active); in test [18], 3.15% (active). The growth in [19] is 1.85% (active).

Take `CCC(=O)Nc1ccc(Cl)c(Cl)c1`: the growth was 97.9% in test [1]; 95.5% in [2]; 106% in test [3]; 100% in test [4]; 92.9% in test [5]; 118% in [6]. Moreover, the growth in test [7] was 104%; in test [8], 104%; in test [9], 107%; in test [10] it was 110%; in test [11] it was 102%; in test [12], 87.3%. In addition, the growth is 113% in test [13]; 107% in test [14]; 101% in test [15]; 93.1% in [16]; 99.1% in test [17]; 93.9% in test [18]. In addition, in test [19], the growth was 99.9%.

As to `Cc1cc(N(CCCl)CCCl)ccc1C=Nc1ccc(-c2csc(Cc3ccccc3)n2)cc1`, the growth in [1] was 27.2%; in test [2] it was 27.2%; in test [3] it was 58.5%; in test [4], 65%; in test [5] it was 54.4%; in test [6], 64%. Also, the growth in test [7] was 56%; in [8], 61.7%; in test [9], 75.2%; in [10], 106%; in test [11], 61.6%; in test [12], 45.3%. For the same compound, the growth is 69% in test [13]; 78.3% in [14]; 83.2% in test [15]; 44.5% in [16]; 77% in test [17]; 71.7% in [18]. In [19], the growth is 89.8%.

With `CCOC(=O)[C@@H](C)C[C@H](Cc1ccccc1)NC(=O)c1csc([C@@H](C[C@H](C(C)C)N(C)C(=O)CNC(=O)[C@H]2CCCCN2C)OC(C)=O)n1`, the growth is 19.7% in [1]; 7.72% (active) in test [2]; 15.4% in test [3]; 9.59% (active) in test [4]; 32.1% in test [5]; 46.4% in test [6]. The growth in test [7] was 21.9%; in [8], 33.4%; in test [9], -17.4% (active); in test [10], 3.01% (active); in test [11], 74.7%; in test [12], 47.5%. Besides, the growth was 30.9% in [13]; -63.8% (active) in test [14]; 24.5% in test [15]; 17.9% in [16]; 3.7% (active) in [17]; 8.98% (active) in [18]. In addition, the growth in test [19] was 12%.

Take `COC(=O)[C@H](C[C@H](Cc1ccccc1)NC(=O)c1csc([C@@H](C[C@H](C(C)C)N(C)C(=O)[C@@H](NC(=O)[C@H]2CCCCN2C)C(C)C)OC(C)=O)n1)NC(=O)OCc1ccccc1`: the growth in test [1] was 16.1% [8.5 µM]; in test [2] it was -16.9% [8.5 µM] (active); in [3], -13.9% [8.5 µM] (active); in test [4], 22% [8.5 µM]; in [5], 26.1% [8.5 µM]; in test [6] it was 40.4% [8.5 µM]. The growth in test [7] is 22.9% [8.5 µM]; in test [8] it was 13% [8.5 µM]; in [9], -12.2% [8.5 µM] (active); in test [10], 15.3% [8.5 µM]; in test [11], 8.51% [8.5 µM] (active); in [12] it was 74.1% [8.5 µM]. Moreover, the growth in [13] was -34.2% [8.5 µM] (active); in [14], -33% [8.5 µM] (active); in test [15], 25.4% [8.5 µM]; in test [16], 29.4% [8.5 µM]; in [17], -4.29% [8.5 µM] (active); in [18], 20.4% [8.5 µM]. Moreover, the growth in test [19] was 3.13% [8.5 µM] (active).
